# Source: PubChem BioAssay
# The sample as a whole holds a higher share of hits than the screen did.
# DT40 TDP1 CPT – qHTS for Inhibitors of human tyrosyl-DNA phosphodiesterase 1 (TDP1): qHTS in cells in presence of CPT. chicken DT40 Tdp1-/-;hTDP1 cells + 20 nM CPT, ATP luminescence, 48 h. Potency, µM (series often up to 46.2 µM), for inactives: at the highest dose activity change, negative = growth inhibition, hits mostly inhibitors. hit rate 12% among 420,000. AID 686979, 2013; also: potency is read from the fitted curve at half-maximal effect; nearly all actives have a fitted effect of over 55% in size
#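 Chicken DT40 Tdp1-/- cells complemented with human TDP1, 400 cells/well, exposed to compounds plus 20 nM camptothecin for at least 48 h at 37 C; viability read as ATP content by CellTiter-Glo luminescence.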
# HT1080NT lethal – qHTS for induction of synthetic lethality in tumor cells producing 2HG: qHTS for the HT-1080-NT fibrosarcoma cell line; hit rate 1.6% among 360,000; Potency, µM (titrated, usually from 46.1 µM), for the others: at the top dose activity, negative = less viability, usual class: cytotoxic; HT-1080-NT fibrosarcoma viability, CellTiter-Glo ATP luminescence, 48 h;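 also: NT is the 2HG producing partner of a matched IDH1 knockdown line; potency is read from the fitted curve at half-maximal effect; 0% = DMSO-treated cells and -100% = media-only wells without cells; nearly all actives have a fitted effect of over 55% in size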
#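 Viability by CellTiter-Glo luminescence after 48 h compound exposure at 37C of HT-1080-NT cells (750/well, RPMI, 5% FBS). % activity scaled between DMSO wells and medium-only wells, then curve-fitted and categorized by curve class.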
# ALOX12 inh – Primary qHTS assay for inhibitors of human arachidonate 12S-lipoxygenase (ALOX12): Round 2; Polyunsaturated fatty acid lipoxygenase ALOX12 (Homo sapiens), P18054; purified 12hLO, xylenol orange hydroperoxide absorbance; Potency, µM (titrated, usually from 108 µM), for the others: at the highest dose activity change, negative = inhibition, usual class: inhibitors; hit rate 1.1% among 580,000; also: potency is read from the fitted curve at half-maximal effect
# Target sequence (P18054 whole entry, looked up): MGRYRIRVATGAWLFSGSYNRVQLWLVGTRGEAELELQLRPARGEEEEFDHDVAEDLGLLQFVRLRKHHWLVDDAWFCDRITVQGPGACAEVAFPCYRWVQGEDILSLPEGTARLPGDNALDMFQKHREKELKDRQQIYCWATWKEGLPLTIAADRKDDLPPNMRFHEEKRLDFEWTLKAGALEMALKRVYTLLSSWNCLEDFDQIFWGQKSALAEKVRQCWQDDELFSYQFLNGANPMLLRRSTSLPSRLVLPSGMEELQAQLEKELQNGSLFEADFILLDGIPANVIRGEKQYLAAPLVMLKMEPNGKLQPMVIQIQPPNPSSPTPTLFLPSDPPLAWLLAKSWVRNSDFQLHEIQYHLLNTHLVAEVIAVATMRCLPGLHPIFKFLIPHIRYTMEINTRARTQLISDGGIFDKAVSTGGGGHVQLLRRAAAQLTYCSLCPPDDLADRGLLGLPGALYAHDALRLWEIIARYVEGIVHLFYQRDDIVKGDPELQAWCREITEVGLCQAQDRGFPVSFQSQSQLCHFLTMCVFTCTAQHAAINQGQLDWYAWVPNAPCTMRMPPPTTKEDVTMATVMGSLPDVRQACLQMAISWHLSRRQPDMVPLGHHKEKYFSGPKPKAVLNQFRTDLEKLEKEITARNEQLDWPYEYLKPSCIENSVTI
#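 Purified human 12hLO at 150 nM in 25 mM Hepes, 0.01% Triton X-100, pH 7.0, preincubated 15 min at room temperature with compound. Reaction started with 40 uM arachidonic acid, 30 min at room temperature. Hydroperoxide measured by Fe-xylenol orange, 573/405 nm absorbance ratio.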
# HT1080 IDH1KD tx – qHTS for induction of synthetic lethality in tumor cells producing 2HG: qHTS for the HT-1080-IDH1KD cell line; Potency, µM (doses to about 46.1 µM), without a hit: at the top dose activity, negative = toxicity, actives largely listed as cytotoxic; HT-1080 IDH1 knockdown viability, ATP luminescence, 48 h; AID 686971, 2013; hit rate 2% among 360,000;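 also: potency is read from the fitted curve at half-maximal effect; 0% = DMSO wells and -100% = cell-free medium wells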
#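 In this qHTS, HT-1080 cells depleted of IDH1 are exposed for 48 h at 37 °C to compound titrations. Toxicity is scored from CellTiter-Glo luminescence, with DMSO as full viability and medium alone as none.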
# IL1B secr inh – qHTS for Inhibitors of Inflammasome Signaling: IL-1-beta AlphaLISA Primary Screen. THP-1 LPS/ATP IL-1B secretion, AlphaLISA, 16 h; active compounds read low. activity change, % at 57.5 µM. AID 743279, 2014. hit rate 4.7% among 360,000; in the data active = activity change below about -50%; inconclusive = mostly about -30% to -49%
#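 Secreted IL-1B measured by AlphaLISA bead assay after 16 h compound exposure of THP-1 cells; compounds (final up to 57.5 uM) added 1 h before LPS (250 ng/mL) and ATP (1.25 mM) stimulation; lower signal means less secretion.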
# DT40 TDP1 no CPT – qHTS for Inhibitors of human tyrosyl-DNA phosphodiesterase 1 (TDP1): qHTS in cells in absence of CPT; DT40 Tdp1-/- hTDP1 cells, no CPT, ATP luminescence, 48 h; Potency, µM (top dose mostly 46.2 µM), inactives show top-dose activity change, negative = growth inhibition, hits mostly inhibitors; hit rate 15% among 420,000; AID 686978, 2013; also: potency is read from the fitted curve at half-maximal effect; nearly all actives have a fitted effect of over 55% in size
#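 Readout: luminescence from CellTiter-Glo after 30 min in the dark at RT. Cells: DT40 Tdp1-/- with stable hTDP1, 400/well. Exposure: compounds alone, ≥48 hr, 37 °C.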
# Starred values were filed as active, the others as inactive; i = inactive; ? = inconclusive; / = no result shown; [ ] = remark or other dose. Unless noted, calls follow the shape of the dose curve; as a rule, active = well fitted curve in the direction sought with a large enough effect; inconclusive = small, poorly fitted or top-dose-only effect, or another doubt; inactive = no such curve, though single readings can be large; an effect the other way counts as inactive or inconclusive. Unless noted, % is scaled to controls: 0 for no effect and ±100 for the full control effect.
SMILES,DT40 TDP1 CPT,HT1080NT lethal,ALOX12 inh,HT1080 IDH1KD tx,IL1B secr inh,DT40 TDP1 no CPT
Cc1nc(N)sc1C(=O)N/N=C/c1c[nH]c2ccccc12,?,?,18.5%,-25.4%[9.24 µM],-55.3*,?
COc1ccc(F)cc1C(=O)COC(=O)C1(c2ccc(Cl)cc2)CC1,/,/,-26.9%,/,/,/
COc1ccc(Cl)cc1/C=C/c1ccc2cccc(O)c2n1,20.6µM*,?,0.0%,?,92.6,?
Cc1cc(N2CCN(C(c3ccccc3)c3ccccc3)CC2)n2ncnc2n1,23.1µM*,0.8%,?,-1.2%,23.3,?
COc1nc2ccccc2nc1N1CCC(C(=O)Nc2ccc(Cl)cc2)CC1,/,/,18.2%,/,/,/
COc1ccc(C(CC(=O)Nc2cccc(F)c2)N2Cc3ccccc3C2=O)cc1OC (stereo unspecified),/,/,1.6%,/,/,/
COc1ccc(Cn2c(=O)[nH]c3cc(C(=O)N4CCN(c5ccc(C(C)=O)cc5)CC4)ccc3c2=O)cc1,?,-13.4%,-24.0%,-12.1%,26.8,14.6µM*
COc1cc(C#Cc2c(-c3cncn3C)n(C)c3ccc(-c4ccc5cc[nH]c5c4)cc23)cc(OC)c1,18.4µM*,?,2.9%,-27.8%,-16.5,?
O=C(Nc1cccc(Br)c1)N1CCC2(CC1)SCC(=O)N2Cc1ccccc1,/,/,27.5%,/,/,/
COc1ccc(-c2ccc3nnc(CNC(=O)C(C)Oc4ccccc4)n3n2)cc1 (stereo unspecified),/,/,-2.0%,/,/,/
CC(=O)N1CCCC(c2nc(-c3cccnc3)no2)CCNC(=O)CC1 (stereo unspecified),/,/,21.9%,/,/,/
Cc1onc(-c2ccccc2)c1C(=O)N1CCN(S(=O)(=O)c2ccccc2Br)CC1,?,0.0%,-28.9%,6.7%,37.2,14.6µM*
COc1ccc(C2CCCN2Cc2cc(=O)oc3c(C)c(C)ccc23)cc1 (stereo unspecified),/,/,-17.4%,/,/,/
COc1ccc(C(CNC(=O)c2c(C)nn(Cc3ccc(C)cc3)c2Cl)N2CCOCC2)cc1 (stereo unspecified),?,-4.2%,-8.9%,-5.2%,-81.5*,23.1µM*
COc1ccccc1C(=O)NCCn1cc(SCc2ccc(C)cc2)c2ccccc21,23.1µM*,/,-3.6%,/,/,?
COc1ccccc1N1C(=O)CC(Sc2n[nH]c(-c3cccc(C)c3)n2)C1=O (stereo unspecified),2.06µM*,?,?,-26.5%,i,2.06µM*
O=C(NCc1ccccc1)C1CCCN(c2ncnc3c2nc2n3CCCCC2)C1 (stereo unspecified),?,-18.5%,0.9%,-1.6%,-14.7,20.6µM*
Cc1cccc(C(=O)NCC(=O)NC(C)CCc2ccccc2)c1 (stereo unspecified),1.4%,13.8%,-4.7%,0.4%,0.0,5.7%
O=C(NCC1Cc2cc(F)cc(-c3cnccn3)c2O1)c1cccc(-c2ccccc2F)c1 (stereo unspecified),11.6µM*,/,3.1%,/,/,23.1µM*
Cc1ccccc1-c1cc(C(=O)NCc2ccco2)nn1CC1CC(c2cccc([N+](=O)[O-])c2)=NO1 (stereo unspecified),16.4µM*,-3.6%,?,-7.3%,-26.2,?
O=c1[nH]c2ccc(NCc3ccc(-c4cccc(Cl)c4)o3)cc2[nH]1,29.1µM*,/,?,/,/,18.4µM*
O=C(/C=C/c1ccc([N+](=O)[O-])cc1)c1ccccc(=O)c1O,2.59µM*,6.51µM*,?,5.8µM*,-98.0*,3.26µM*
Cc1nc2cc(NS(=O)(=O)c3ccc(C)c(C)c3)ccc2o1,/,/,3.7%,/,/,/
CCOC(=O)c1ccc(Nc2ccc(-c3ccc(OC)c(OC)c3)nn2)cc1,?,-27.5%,-28.5%,?,14.7,4.61µM*
Cc1ccc2c(c1)c(N=Nc1cccc(C(=O)O)c1)c(O)n2C,?,1.4%,-11.6%,-1.2%,-7.2,-1.8%
SMILES,DT40 TDP1 CPT,HT1080NT lethal,ALOX12 inh,HT1080 IDH1KD tx,IL1B secr inh,DT40 TDP1 no CPT
Cc1ccc(-c2nn3c(N(C)C)cc(C)nc3c2C)cc1,/,/,3.0%,/,/,/
Cc1ccc(C)c(S(=O)(=O)c2nnn3c2nc(NCc2ccc(F)cc2)c2sccc23)c1,/,/,-6.9%,/,/,/
CC(c1ccc(S(C)(=O)=O)cc1)N(C)C(=O)CCc1ncc(-c2ccccc2Cl)o1 (stereo unspecified),/,/,19.5%,/,/,/
CCOc1ccccc1CNC(=O)C1CCCN(c2ncnc3onc(-c4ccc(F)cc4)c23)C1 (stereo unspecified),?,/,-22.4%,/,/,20.6µM*
CN(CCNC(=O)c1ccc(/C=N/O)nc1)Cc1ccccc1,-16.6%,3.0%,-4.7%,3.1%,-7.0,-7.6%
COc1ccc(C(=O)CC#N)c(OC)c1,/,/,0.0%,/,/,/
COc1ccccc1N1CCN(C(=O)CSc2nc3ccccc3nc2N2CCC(C)CC2)CC1,20.6µM*,-7.8%,0.2%,-3.2%,?,23.1µM*
COc1ccc(OCc2nn3c(Cn4cnc5ccccc54)nnc3s2)cc1,20.6µM*,?,-34.1%,-22.3%,2.3,?
CCCCCOc1ccc(C(C)=O)cc1,/,/,-0.5%,/,/,/
CO/N=C/NC(=O)N1OC[C@@H]2COc3ccc4ccccc4c3[C@@H]21,-1.6%,-4.1%,0.0%,-1.6%,-7.5,-5.1%
COc1ccc(NC(=O)N2C[C@@H]3C[C@H](C2)c2ccc(NC(=O)Nc4cccc(C#N)c4)c(=O)n2C3)cc1,/,/,-39.5%,/,/,/
Clc1ccc(-c2nc3cnccn3c2NC2CCCC2)cc1,?,-1.8%,/,-6.6%,27.5,25.9µM*
COC(=O)C1(C)CCCC2(C)c3cc(OC)ccc3C(=O)C(Br)C12 (stereo unspecified),11.6µM*,-1.7%,-26.3%,-26.7%,-22.6,6.51µM*
